From PubChem BioAssay AID2284125 (EPA ToxCast)
Active and inactive are the calls of the source. Rule for the calls: active = hit-call score of the fitted dose curve at least 0.9, where 1 is the maximum; inactive = score below 0.9.

molecular target: Beta-2 adrenergic receptor (Homo sapiens) (UniProt P07550); experiment: ERF_FR_GPCR_hADRB2: Eurofins (ERF) G Protein-Coupled Receptor (GPCR) Radioligand Binding LeadHunter Assay for human Adrenoceptor Receptor beta2 Antagonism, conducted at France lab site
Experimental: ERF_FR_GPCR_hADRB2 is a biochemical, single-readout assay that uses extracted gene-proteins in a cell-free assay. Measurements were taken 2 hour after chemical dosing in a 96-well plate. See beta2 Human Adrenoceptor GPCR Binding (Antagonist Radioligand) Assay, Cerep.ERF_FR_GPCR_hADRB2 is an assay component calculated from the ERF_FR_GPCR_hADRB2 assay. It is designed to measure radioligand binding using a type of binding reporter as detected by scintillation counting with radiometry technology.Data from the assay component ERF_FR_GPCR_hADRB2 was analyzed at the assay endpoint, ERF_FR_GPCR_hADRB2, in the positive analysis fitting direction relative to DMSO as the negative control and baseline of activity. Using a type of binding reporter, loss-of-signal activity can be used to understand changes in binding as they relate to gene ADRB2. To generalize the intended target to other relatable targets, this assay endpoint is annotated to the gpcr intended target family, where the subfamily is adrenoceptor.
Human cells are incubated for 60 minutes in room temprature, using [3H](-)CGP 12177 ligand at 0.3 Kd (nM) with ICI 118551 control inhibitor.Test Sample Requirements: Minimum for 1) Screen: 60 ul of 10 mM stock -OR- 1 mg (pre-weighed) for […] uM final testing. 2) Dose Response: 90 ul of 10 mM stock -OR- 1 mg (pre-weighed) for a top concentration at 10 uM.

Beta-2 adrenergic receptor (Homo sapiens), sequence (P07550 whole entry, looked up): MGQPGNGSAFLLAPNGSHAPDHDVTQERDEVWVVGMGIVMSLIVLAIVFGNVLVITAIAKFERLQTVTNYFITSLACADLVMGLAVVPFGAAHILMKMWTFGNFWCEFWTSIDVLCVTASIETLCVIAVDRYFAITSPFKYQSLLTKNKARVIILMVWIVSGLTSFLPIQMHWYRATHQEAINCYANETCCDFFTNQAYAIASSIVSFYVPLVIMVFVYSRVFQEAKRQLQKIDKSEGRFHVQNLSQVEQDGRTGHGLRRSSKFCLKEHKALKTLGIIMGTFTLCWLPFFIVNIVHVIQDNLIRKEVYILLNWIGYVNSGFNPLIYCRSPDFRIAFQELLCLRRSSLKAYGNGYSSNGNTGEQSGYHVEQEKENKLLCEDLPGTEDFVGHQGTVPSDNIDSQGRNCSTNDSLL

Row | SMILES | AC50 | outcome
1 | O=C(/C=C/c1ccc(O)cc1)CC(=O)/C=C/c1ccc(O)cc1 | 3.68 µM (active) | –
2 | COc1cc(CCC(=O)CC(=O)CCc2ccc(O)c(OC)c2)ccc1O | – | inactive
